# The list is not random: actives were taken first. Their share in the collection is about 1.3%.
# PfHsp40 rescue = rescue of yeast from PfHsp40 toxicity, primary screen, S. cerevisiae, ATP luminescence; S. cerevisiae expressing PfHsp40, growth rescue; growth rescue, % at 12.5 µM; 0.68% of 340,000 active; in the data active = growth rescue above about 28%, passing the limit was not always enough;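 note: yeast W303a lacking pdr1 and pdr3 grown in galactose medium; growth measured after three days at 30 °C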
# BJeLR lethal = MLPCN primary cell-based screen for lethality selective to Ras in HRASV12 cells. inhibition, % (concentration not given with the values). 0.17% of 300,000 active. BJeLR (HRASV12) viability, CellTiter-Glo ATP luminescence, 48 h. AID 1554, 2009; in the data active = inhibition above about 50%
# Sa RN4220 lethal = growth inhibition of S. aureus RN4220, primary screen, OD600 | 16 h | inhibition, % (concentration not given with the values) | 0.33% of 330,000 active; in the data active = inhibition above about 85%;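 note: plate controls were untreated cells for no effect and reference antibiotic for full effect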
# ugtP null kill = growth inhibition of ugtP-null S. aureus, primary screen, RN4220 ugtP deletion, OD600; 16 h; growth inhibition, % (test concentration not listed); 0.54% of 330,000 active; in the data active = growth inhibition above about 68%;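 note: plate controls were untreated wells for no effect and antibiotic for full effect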
# SARS 3CLpro inh = SARS-CoV 3CLpro protease inhibitors, primary screen, biochemical, quenched FRET; inhibition, % at 6 µM; 0.14% of 290,000 active; recombinant SARS-CoV 3CLpro, quenched FRET peptide cleavage; in the data active = inhibition above about 12%
# * = called active by the depositor; nt = no result given.
SMILES,PfHsp40 rescue,BJeLR lethal,Sa RN4220 lethal,ugtP null kill,SARS 3CLpro inh
CC(=O)C(=NNc1ccc(Cl)cc1Cl)Sc1cccc2cccnc12,nt,nt,6,85*,nt
COc1ccc(/C=C/C(=O)NCC(c2ccc(F)cc2)N2CCOCC2)cc1OC (stereo unspecified),0,4,-2,-6,-2
Cc1cc(O)c(C(C)C)cc1N=Nc1ccccc1C(=O)O,1,17,4,3,2
O=C1CCN(Cc2ccccc2)C=C1c1ccc2ccccc2c1,9,nt,12,16,nt
CCC/C(C)=N/NC(=O)c1ccccc1O,-1,3,nt,nt,5
COc1ccc(-n2nnnc2CNC(=O)C(=O)c2c[nH]c3ccccc23)cc1,1,10,1,0,nt
Cc1onc(-c2ccccc2)c1C(=O)NC(=S)NNC(=O)c1ccc(O)cc1O,248*,-36,47,-22,5
CC(C)COC(=O)c1ccc2c(c1O)C(=O)c1ccccc1C2=O,3,5,92*,93*,-2
FC(F)(F)c1cc(C(F)(F)F)c2ccc(N3CCN(c4ccc(Cl)cc4)CC3)nc2n1,-1,7,41,48,-3
CCN(CC)S(=O)(=O)c1cc(C(=O)Nc2ccc(Cl)cn2)ccc1C,-1,-1,-1,11,3
Clc1ccc(CCC(Cn2ccnc2)Sc2c(Cl)cccc2Cl)cc1 (stereo unspecified),120*,nt,99*,98*,nt
Cc1ccc(SCCNS(=O)(=O)c2ccc3c(c2)OCCO3)cc1,4,0,4,17,-2
O=[N+]([O-])c1ccc2c(c1Nc1ccccc1Cl)=NC1(CCCCC1)N=2,nt,-5,-1,5,-3
Cc1nn(C)c(Cl)c1NC(=O)OCc1ccc(Cl)cc1Cl,2,6,11,4,5
Cc1cccc(C(=O)OCC(=O)NCC2CCCO2)c1O (stereo unspecified),-1,nt,3,12,nt
O=C(NN=Cc1c(O)ccc2ccccc12)c1cccc(C(F)(F)F)c1,nt,nt,54,100*,nt
CCCN1CCCC[C@H]1C(=O)Nc1c(C)cccc1C,43*,3,nt,nt,nt
CN(C)c1ccc(-[n+]2c(-c3ccccc3)cc(-c3ccccc3)cc2-c2ccccc2)cc1,8,56*,nt,nt,2
O=C1CC(O)(C(F)(F)F)Oc2c1ccc1ccccc21 (stereo unspecified),54*,2,54,41,3
Cc1nn(-c2ccccc2)c2c1C1(C(=O)N3c4c(cccc41)C(C)CC3(C)C)C(C#N)=C(N)O2 (stereo unspecified),-1,-15,96*,92*,4
CCN(CC)c1ccc(/C=N/NC(=O)c2ccc3nc[nH]c3c2)c(O)c1,-1,53*,nt,nt,-1
CC(=O)N1CCN(c2ccc(NC(=S)NC(=O)c3ccccc3)cc2)CC1,0,-2,0,93*,0
COc1ccccc1CC(=O)Nc1cccc(S(=O)(=O)N2CCOCC2)c1,94*,-4,5,11,2
Cc1ccc(-c2cc3ccccc3nc2N2CCOCC2)cc1,12,5,-3,91*,6
O=C1NC(Cc2ccccc2)C(=O)N1Cc1ccccc1 (stereo unspecified),-1,nt,6,7,nt
SMILES,PfHsp40 rescue,BJeLR lethal,Sa RN4220 lethal,ugtP null kill,SARS 3CLpro inh
CCn1c(CNc2ccc(Cl)cc2)nnc1SCc1ccccc1,120*,1,-2,-4,3
COc1ccc(Br)cc1CNC(=O)Nc1cccs1,1,-1,91*,87*,1
CCOc1ccc(CCNC(=O)c2ccc(CS(=O)Cc3ccccc3Cl)o2)cc1 (stereo unspecified),-1,4,-3,14,3
O=C(Nc1cccc2cccc(NC(=O)c3ccco3)c12)c1ccco1,1,2,4,-7,3
O=C(C1CC(=O)N(C2CCCCC2)C1)N1CCc2ccccc21 (stereo unspecified),61*,-7,3,-4,6
O=S(=O)(Nc1ccc(O)c2ccccc12)c1ccc(F)cc1,-1,-1,5,12,nt
CCOC(=O)NNc1ccccc1,62*,-13,3,5,2
CN1C/C(=C/c2ccncc2)C(=O)/C(=C/c2ccncc2)C1,-2,72*,-1,3,-5
O=C(CC(=O)Nc1cccnc1)Nc1cccnc1,1,3,0,12,0
Cc1ccc(Nc2nc(N)nc(CCl)n2)cc1,0,-1,5,2,0
CSCC[C@H](N)C(=O)NC[C@H]1O[C@@H](n2cnc3c(N)ncnc32)[C@H](O)[C@@H]1O,39*,nt,3,10,nt
O=C(Cc1ccc(Cl)cc1)Oc1cccc2cccnc12,1,nt,8,89*,-4
CCCCCCCCn1c(=O)c(C(=O)OC)c(N)c2ccccc21,nt,-12,3,-23,1
CCc1cccc2c(C(=O)COC(=O)c3ccc([N+](=O)[O-])s3)c[nH]c12,37*,-9,100*,101*,2
CCOc1cc(/C=C2\CN(C)C/C(=C\c3ccc(O)c(OCC)c3)C2=O)ccc1O,-2,61*,0,-7,-2
CCOC(=O)Cn1c(COc2ccccc2OC)[n+](C)c2ccccc21,nt,-6,-3,1,nt
CCCCOc1ccc(Cc2c(Cl)nc(SC)nc2N2CCOCC2)cc1,0,5,-2,92*,-4
ClC1=C(Cl)C(Cl)=C(Cl)C1=C/C=C/c1ccccc1,1,89*,4,-3,-1
COc1ccccc1-n1cnc2cc(NCc3cccs3)ccc21,1,60*,1,15,2
O=C1c2ccccc2CCC12N=NCC2c1ccc(Br)cc1 (stereo unspecified),-1,4,2,26,7
OC(CNCCC1C=Nc2ccccc21)Cn1c2ccc(Cl)cc2c2cc(Cl)ccc21 (stereo unspecified),0,105*,100*,101*,-2
Cc1ccc(Cn2ccc(=O)c(Cc3c(Cl)cccc3Cl)c2C)cc1,1,1,100*,101*,6
Cc1ccc(Nc2c(-c3ccccn3)nc3ccc(C)cn23)cc1,3,33,100*,95*,-3
CCC(CO)[n+]1c(C)cc(/C=C2\Sc3ccccc3N2Cc2ccccc2)cc1C (stereo unspecified),4,nt,100*,100*,-4
